Assay results published in ChEMBL document CHEMBL3988442, “University of Dundee, Small-Polar-MMV Screening Library” (2021).
In all, about 48,000 compounds went through this assay and about 13,000 (27%) showed an effect of 50% or more. Some of the results follow.

These compounds were tested on Wolbachia pipientis (assay: Anti-Wolbachia Cell-Based Screen). Settings: 5 µM.
Assay type: functional
Design: scale not given: in the data most compounds retested in dose-response had high values
`Cc1cccc(C)c1OCCC(=O)N1CCC(c2nncn2C)CC1` was tested, and the “Percent Effect” value was 0.8719%. With `CCS(=O)(=O)N1Cc2[nH]nc(COCc3cccnc3)c2C1.O=C(O)C(F)(F)F` the “Percent Effect” value was 98.27%. With `Cn1nccc1CCC(=O)N1CCCC(Cc2cccnc2)C1` (stereo not drawn) the “Percent Effect” value was 92.49%. In the case of `Cc1ccc(C)c(NC(=O)N(C)Cc2cnn(C)c2)c1`, the “Percent Effect” value is reported as 5.925%. With `Cc1nc(C)n(CC2CCCN(c3ccnc(-c4ccccc4)n3)C2)n1` (stereo not drawn) the “Percent Effect” value was -14.72%. For `CCNC(=O)CNS(=O)(=O)c1cc(Br)ccc1F`, the “Percent Effect” value was -3.098%. In the case of `COC(C)c1noc(CN(C)c2ncccn2)n1` (stereo not drawn), the “Percent Effect” value is reported as -22.13%. `Cc1noc(COCC(=O)Nc2cc(C)c(Br)cn2)n1` was tested, and the “Percent Effect” value was -3.051%. With `CC(C)Nc1nc(-c2ccccc2)nc2c1CCN(C(=O)C1CC1)CC2.O=C(O)C(F)(F)F` the “Percent Effect” value was 99.02%. `COc1ccc(C(=O)Cn2cnnc2[S+](C)[O-])cc1Cl` (stereo not drawn) was tested, and the “Percent Effect” value was -30.86%. In the case of `c1cnn(CC2CCCN2Cc2nc(-c3ccoc3)no2)c1` (stereo not drawn), the “Percent Effect” value is reported as -2.106%. For `CNc1ccnc(N2CCCC(C(=O)c3ccccn3)C2)n1` (stereo not drawn), the “Percent Effect” value was -24.75%. `CS(=O)(=O)c1cccc(S(=O)(=O)NC(=O)c2cscn2)c1` was tested, and the “Percent Effect” value was -9.351%. For `Cc1ccc2nc(C)cc(C(=O)N3C[C@H]4CCC[C@@]4(CO)C3)c2c1`, the “Percent Effect” value was -30.24%. With `Cc1cc(CN2CC3(CCN(C(=O)C4CC4)CC3)CC2C(=O)O)oc1C` (stereo not drawn) the “Percent Effect” value was -14.13%. For `COc1ncc(-c2nccn2-c2ccccc2CN2CCOCC2)cn1`, the “Percent Effect” value was 4.794%. For `Cc1occc1C(=O)N1CCn2c(Cn3cncn3)cnc2C1C` (stereo not drawn), the “Percent Effect” value was 120.5%. For `CC(C)(C)c1cn2c(n1)C(CNCc1ccccn1)CCC2` (stereo not drawn), the “Percent Effect” value was 10.69%. With `O=C1O[C@@H]2CN(Cc3cc4ccccc4o3)C[C@@H]2N1Cc1ccccn1` the “Percent Effect” value was 8.786%. In the case of `COCCN(CCC#N)S(=O)(=O)c1cc(F)ccc1F`, the “Percent Effect” value is reported as 6.072%. In the case of `CCOCc1cnc2n1CCN(Cc1cccs1)C2C.O=C(O)C(F)(F)F` (stereo not drawn), the “Percent Effect” value is reported as 10.91%. For `CC(C)N(Cc1ccc(C(=O)O)o1)C(C)C.Cl`, the “Percent Effect” value was -3.405%. With `CNc1nccnc1C1CN(Cc2ccc3[nH]ccc3c2)CCO1` (stereo not drawn) the “Percent Effect” value was 136.6%. In the case of `OC1(CN2CCCC2)COCCN(c2ncnc3[nH]cnc23)C1` (stereo not drawn), the “Percent Effect” value is reported as 9.273%. In the case of `COc1cccc(CN2CCCC2c2ccc[nH]2)c1` (stereo not drawn), the “Percent Effect” value is reported as 13.97%. `CCOC(=O)CC1CCCCN1C(=O)c1cc(C)oc1C` (stereo not drawn) was tested, and the “Percent Effect” value was 1.644%. In the case of `CN(C)C(=O)N1CCC2(CC(=O)N(c3ccc4c(c3)OCO4)C2)C1` (stereo not drawn), the “Percent Effect” value is reported as 3.437%. For `O=C1O[C@@H]2CN(CCc3ccccc3)C[C@@H]2N1CCCN1CCOCC1`, the “Percent Effect” value was -3.811%. `CS(=O)(=O)NC1CCN(C(=O)c2cc3ccccc3s2)C1` (stereo not drawn) was tested, and the “Percent Effect” value was -26.49%. For `CN(C)CCN(Cc1cccc(C(F)(F)F)c1)C(=O)c1cc[nH]n1`, the “Percent Effect” value was 1.923%. `COc1ccc2c(c1)CCCN2C(=O)CN1CCOC(CN(C)C)C1` (stereo not drawn) was tested, and the “Percent Effect” value was 3.019%. `CN(Cc1ccc(F)cc1F)CC(C)(CO)CO` was tested, and the “Percent Effect” value was -8.016%. `CNC(=O)[C@@H]1[C@@H](OC(=O)Nc2ccccc2)C(=O)N(C)C12CCNCC2` was tested, and the “Percent Effect” value was 89.46%. In the case of `CC(NCc1cnc(C2CCC2)s1)c1ccccc1-n1cccn1` (stereo not drawn), the “Percent Effect” value is reported as -10.15%. With `O=C1N(CC2CC2)CCCC1(O)CN1CCc2[nH]ncc2C1` (stereo not drawn) the “Percent Effect” value was -6.967%. With `Cc1cc(C)n(CCCNC(=O)C(C)NC(=O)CC2CCCCC2)n1` (stereo not drawn) the “Percent Effect” value was 122.8%. `O=C(O)C(F)(F)F.O=C(O)C(F)(F)F.c1csc(CN2CCOCC3(CCN(C4CCOCC4)C3)C2)n1` (stereo not drawn) was tested, and the “Percent Effect” value was 4.386%. `COc1ccc(C2(NC(=O)CCn3cncn3)CCCCC2)cc1` was tested, and the “Percent Effect” value was -6.832%. In the case of `CNC(=O)[C@@H]1CN(C(=O)C(C)C)C[C@H]1c1ccnc(N2CCCC2)n1.Cl`, the “Percent Effect” value is reported as 109.4%. With `COCc1cccc(CNC(=O)CN2CCCC2c2noc(C)n2)c1` (stereo not drawn) the “Percent Effect” value was -0.5396%. For `Cn1nccc1-c1ccc2nc(C3CCN(CCO)CC3)nn2c1.O=C(O)C(F)(F)F`, the “Percent Effect” value was -15.06%. `CC(O)CN1CCN(C(=O)c2ccc(Br)o2)CC1` (stereo not drawn) was tested, and the “Percent Effect” value was -12.79%. In the case of `O=C1NCC(C(=O)Nc2ncc(Cc3ccc(F)cc3)s2)N1` (stereo not drawn), the “Percent Effect” value is reported as 110.5%. `Cl.Cl.Cn1cc(CN2CCc3c(CNC(=O)C4CC4)cncc3C2)cn1` was tested, and the “Percent Effect” value was -6.421%. `Cl.O=C(NCC1CCC2(CCNCC2)CO1)c1ccno1` (stereo not drawn) was tested, and the “Percent Effect” value was -17.95%. `COCCN1C[C@H]2CN(C(=O)NC(C)C)CCN2C1=O` was tested, and the “Percent Effect” value was -4.801%. `CN(C)Cc1cnc2n1CCN(C(=O)NC1CCCC1)CC2.O=C(O)C(F)(F)F` was tested, and the “Percent Effect” value was -15.13%. In the case of `O=C(Cc1ccccc1)N1CCC2(CC(=O)N(c3ccsc3)C2)C1` (stereo not drawn), the “Percent Effect” value is reported as 4.465%. In the case of `CC1(C)CN=C(N2CCN(CC3CCOC3)CC2)S1` (stereo not drawn), the “Percent Effect” value is reported as 102.4%. For `Cc1cccc(C(=O)N2CCc3c(CN(C)C)nn(C)c3C2)n1`, the “Percent Effect” value was 94.16%. With `CN(Cc1ccon1)C1CCN(c2cccc(-c3cscn3)c2)CC1` the “Percent Effect” value was -11.17%. For `O=C(N[C@@H]1CN(Cc2cccc3[nH]ccc23)C[C@H]1O)c1cscn1`, the “Percent Effect” value was 113.8%. With `O=C1CCCN1CCN1CCCC(c2ccn[nH]2)C1` (stereo not drawn) the “Percent Effect” value was 1.781%. With `Cc1ccc(C(C)NC(=O)Nc2ccccc2CN2CCOCC2)o1` (stereo not drawn) the “Percent Effect” value was 2.687%. For `Cc1nccc(CNc2cc(N3CCCC3CO)ncn2)n1` (stereo not drawn), the “Percent Effect” value was 87.89%. With `CC(C)CN1CCc2[nH]cnc2C12CCN(C(=O)c1cncn1C)CC2` the “Percent Effect” value was -0.9954%. `CNS(=O)(=O)c1ccccc1N1CCN(C(C)C(=O)OC)CC1` (stereo not drawn) was tested, and the “Percent Effect” value was -10.15%. With `COc1cc(OC)cc(-n2ccnc2-c2cc3n(n2)CCNC3)c1` the “Percent Effect” value was -3.796%. `O=C(O)CC1CN(S(=O)(=O)c2cccc(F)c2)c2ccccc21` (stereo not drawn) was tested, and the “Percent Effect” value was -14.9%. With `CCOc1ccc(CC(=O)N2CCN(c3nccn3C)CC2)cc1.Cl` the “Percent Effect” value was -3.351%. With `CCOCCC(=O)NCC(C)c1ccsc1` (stereo not drawn) the “Percent Effect” value was 1.929%. In the case of `Brc1cccc(-c2noc(CN3CCOCC3)n2)c1`, the “Percent Effect” value is reported as 107.1%. With `NC1(C(=O)NCC2CCCN(Cc3cccc4nonc34)C2)CCC1` (stereo not drawn) the “Percent Effect” value was -1.452%. `CC(C)c1nn(C)c(N(C)C)c1CNC1CCC(O)CC1` (stereo not drawn) was tested, and the “Percent Effect” value was 13.16%. In the case of `FC(F)(F)c1csc(N2CCN(Cc3ccccn3)CC2)n1`, the “Percent Effect” value is reported as 72.86%. `COCC(=O)N1CCC(c2nc3ccc(-c4ccccc4)cn3n2)CC1` was tested, and the “Percent Effect” value was 4.971%. In the case of `CCc1ocnc1C(=O)N1CCN(c2nncc3ccccc23)CC1`, the “Percent Effect” value is reported as -2.931%. `O=C(O)c1ccc2[nH]cc(CN3CCCC3)c2c1` was tested, and the “Percent Effect” value was 2.363%. With `Cc1cc(CN2CCN(S(C)(=O)=O)CC(C(=O)N(C)C)C2)no1` (stereo not drawn) the “Percent Effect” value was 130.4%. `COc1ccccc1CC1CCCN(CC(=O)N2CCOCC2)C1` (stereo not drawn) was tested, and the “Percent Effect” value was 1.243%. `CC(CO)CSc1ncnc2[nH]ncc12` (stereo not drawn) was tested, and the “Percent Effect” value was 8.493%. For `Cn1cc(C(=O)N2CCN(c3ncccn3)CC2)ccc1=O`, the “Percent Effect” value was 122.7%. `Cc1cc(C2CCCN2Cc2cc(-c3ccco3)on2)on1` (stereo not drawn) was tested, and the “Percent Effect” value was -89.63%. In the case of `Cl.Cn1cncc1CN1CCc2nc3sccc3c(=O)n2CC1`, the “Percent Effect” value is reported as 103.5%. With `COc1cc(N2C[C@H]3CN(CC(=O)N(C)C)C(=O)[C@H]3C2)ncn1` the “Percent Effect” value was -6.391%. `COc1cccc(C(=O)NCc2ccccc2S(=O)(=O)N(C)C)c1` was tested, and the “Percent Effect” value was 16.54%. `COCCN(C)S(=O)(=O)c1cc(C)cc(F)c1` was tested, and the “Percent Effect” value was -0.1957%. In the case of `CCN(Cc1ccc2c(c1)OCO2)Cc1nc2c(cnn2C)c(=O)[nH]1`, the “Percent Effect” value is reported as 112.4%. With `Cc1cc(CCC(=O)N2CCC(O)CC2)ccc1Br` the “Percent Effect” value was -5.317%. In the case of `Cc1cc(-c2cnc(N3CCOCC3)nc2-c2ccc(C)s2)on1`, the “Percent Effect” value is reported as 90.53%. `Cc1ccc(CNCC2CCN(CCO)CC2)cc1` was tested, and the “Percent Effect” value was -0.5522%. With `Cc1nn(C)c(C)c1CCC(=O)N1CCCOC(Cn2cccn2)C1` (stereo not drawn) the “Percent Effect” value was -1.849%. For `CCOC(=O)[C@]12CCCN(Cc3ccco3)C[C@H]1CN(CCN(C)C)C2.O=C(O)C(F)(F)F.O=C(O)C(F)(F)F.O=C(O)C(F)(F)F`, the “Percent Effect” value was 13.18%. In the case of `NC(=O)CC1CCN(S(=O)(=O)c2cnn(-c3ccccc3)c2)CC1`, the “Percent Effect” value is reported as 23.91%. For `N#Cc1c(F)cccc1N1CCN(S(=O)(=O)c2cccs2)CC1`, the “Percent Effect” value was -7.537%. `Cc1oc(C(=O)O)cc1S(=O)(=O)Nc1ccc(Br)cc1Cl` was tested, and the “Percent Effect” value was 96.02%. `O=S(=O)(N1CCCCCC1)N1CCc2sccc2C1` was tested, and the “Percent Effect” value was 4.086%. For `Cc1nc(C(=O)N(Cc2c(C)nn(C)c2C)C(C)C)cs1`, the “Percent Effect” value was 0.2586%. With `CC(C)(CNc1ccc2ccc(F)cc2n1)NS(C)(=O)=O` the “Percent Effect” value was -16.93%. With `CC(C)C(=O)N1CCc2nc(C(=O)Nc3cccnc3)sc2CC1` the “Percent Effect” value was 0.3042%. In the case of `Cc1oc(-c2ccc(Cl)cc2)nc1C(=O)NC1=NCCS1`, the “Percent Effect” value is reported as -49.42%. With `CN1CCN(C(=O)Cn2nc(C(F)(F)F)c(Br)c2C2CC2)CC1` the “Percent Effect” value was 120.3%. In the case of `CO[C@H]1C(=O)N(C)C2(CCNCC2)[C@@H]1C(=O)Nc1ccccc1`, the “Percent Effect” value is reported as 91.16%. In the case of `CCc1nc(C)sc1CN1CCc2[nH]nc(-c3ccc(F)c(F)c3)c2C1`, the “Percent Effect” value is reported as 80.67%. With `Fc1cccc2ncnc(NCC3(N4CCOCC4)CCSC3)c12` (stereo not drawn) the “Percent Effect” value was -8.869%. With `COCCOc1ccc(NC(=O)C2CC(=O)N(CC3CC3)C2)cn1` (stereo not drawn) the “Percent Effect” value was 88.01%. `CC(C)(C)CN1CCN2C(=O)N(C3CCCCC3)C[C@H]2C1` was tested, and the “Percent Effect” value was -7.444%. For `O=C1CCC(=O)N1CCN1CCC(=Cc2ccccc2)CC1`, the “Percent Effect” value was -0.4568%.
